This is an account of results in PubChem BioAssay (Tox21).

Unmarked numbers belong to inactive results. Where a call stands in place of a potency, no number is given. Activity calls are given as the source filed them. The call rests on the fitted dose curve.

Sequence of Acetylcholinesterase (Homo sapiens) (P22303 whole entry, looked up): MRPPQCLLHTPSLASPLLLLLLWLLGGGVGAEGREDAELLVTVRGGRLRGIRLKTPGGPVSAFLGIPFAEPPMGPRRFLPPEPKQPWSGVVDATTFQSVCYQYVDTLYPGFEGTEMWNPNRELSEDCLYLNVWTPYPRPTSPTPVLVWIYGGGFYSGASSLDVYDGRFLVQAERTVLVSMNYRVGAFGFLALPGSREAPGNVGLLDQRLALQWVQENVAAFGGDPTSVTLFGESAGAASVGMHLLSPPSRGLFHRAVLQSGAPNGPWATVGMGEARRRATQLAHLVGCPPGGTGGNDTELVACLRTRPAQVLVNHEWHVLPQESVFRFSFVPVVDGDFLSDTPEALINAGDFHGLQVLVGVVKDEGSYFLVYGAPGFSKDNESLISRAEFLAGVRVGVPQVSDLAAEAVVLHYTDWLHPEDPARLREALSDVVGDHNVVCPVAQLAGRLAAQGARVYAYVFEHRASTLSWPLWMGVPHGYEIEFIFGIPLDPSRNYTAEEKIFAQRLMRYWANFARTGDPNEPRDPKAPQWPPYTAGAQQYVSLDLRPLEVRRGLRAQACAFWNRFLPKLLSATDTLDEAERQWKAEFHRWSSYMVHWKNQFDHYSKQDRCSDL

This assay addresses Acetylcholinesterase (Homo sapiens) (UniProt P22303). The experiment in a line: Acetylcholinesterase (AChE) small molecule antagonists: enzyme-based qHTS assay with human liver microsomes (AID 1347399). Further: nearly all actives have a fitted effect of over 60% in size. The note with it: Potency: qHTS inhibition; outcome: qHTS inhibition; series mostly up to 115 µM. An excerpt:
National Center for Advancing Translational Sciences [NCATS]
Division of Preclinical Innovation [DPI]
U.S. Environmental Protection Agency [EPA]
National Institutes of Environmental Health Sciences [NIEHS]
National Toxicology Program [NTP]
U.S. Food and Drug Administration [FDA]
Acetylcholinesterase (AChE) is the primary cholinesterase in the body that hydrolyzes a key neurotransmitter, acetylcholine. Inhibition of AChE activity can lead to neurotoxicity. The known inhibitors include organophosphorous pesticides (OP), chemical warfare agents, drugs, and various phytochemicals. Some compounds like OP compounds may need metabolic activation to be active AChE inhibitors. The cytochrome P450 (CYP) superfamily in the human microsomes is responsible for the metabolism of various endogenous and exogenous compounds.
An enzyme-based assay with the recombinant human AChE, human liver microsomes and Amplite Colormetric acetylcholinesterase assay kit (AAT Bioquest, Sunnyvale, CA) was used to evaluate compounds in the Tox21 10K library that need metabolic activation for AChE inhibition. The assay uses 5, 5-dithiobis-(2-nitrobenzoic acid) (DTNB) to quantify the thiocholine produced from the hydrolysis of acetylthiocholine by AChE.
Tox21 Assay Protocol Summary:
For the enzyme-based AChE assay with microsomes addition, a mixture of human AChE (50 mU/mL) and human liver microsomes (0.25 mg/mL, final concentration) in 3 uL/well was dispensed into black, clear-bottom 1536-well plates using a Multidrop Combi dispenser (Thermo Scientific, MA). Then, 23 nL of compound or DMSO (vehicle control) was transferred into the assay plates by a Pintool Station (Wako Automation, CA). Following compound addition, 1 uL of NADPH (0.25 mg/mL, final concentration) was transferred to the assay plate by a Flying Reagent Dispenser (Beckman Coulter, CA). The plates were incubated for 30 min at 37 C and 5% CO2, followed by the addition of 4 uL of colorimetric detection cocktail solution (DTNB, acetylthiocholine) into each well using a Flying Reagent Dispenser (Beckman Coulter, CA) and then 10 min incubation at room temperature.
For the compound `CC(=O)CC(=O)OC(C)(C)C`, the Potency entry was “inactive”.

`O=C(Nc1ccccc1)c1ccccc1O`: the Potency result was “inactive”.

With `COC(=O)c1cc(Cl)ccc1OC`, the Potency result was “inactive”.

Regarding `Oc1cccc2c(O)cccc12`, the Potency result is “inactive”.

Regarding `COC(C)=O`, the Potency entry is “inactive”.

As to `CC(=O)OC1CCCCC1C(C)(C)C` (stereo not given), the Potency result is “inactive”.

For `O=[N+]([O-])c1cccc(S(=O)(=O)NCCNS(=O)(=O)c2cccc([N+](=O)[O-])c2)c1`, the Potency result was “inactive”.

Consider `CC(C)[N+](C)(C)CC(O)COc1cccc2ccccc12` (stereo not given), for which the Potency result was “inactive”.

Turning to `C[C@H](CCC(=O)O)[C@H]1CC[C@H]2[C@@H]3[C@H](O)C[C@@H]4C[C@H](O)CC[C@]4(C)[C@H]3C[C@H](O)[C@]12C`, the Potency entry is “inactive”.

Turning to `Cc1cc(-c2ccccc2)nnc1NCCN1CCOCC1`, the Potency result was “inactive”.

Regarding `COc1cc(-c2nc(NC(=O)c3cc4cc(C)cc(C)c4n3CC(=O)O)sc2CCC2CCCCC2)c(OC)cc1Cl`, the Potency entry is “inactive”.

Regarding `CN1CCC(=C2c3ccccc3CC(=O)c3sccc32)CC1`, the Potency result was “inactive”.

With `c1ccc2occc2c1`, the Potency result was “inactive”.

Regarding `Cc1c(C(=O)NN2CCCCC2)nn(-c2ccc(Cl)cc2Cl)c1-c1ccc(Cl)cc1`, the Potency entry was “inactive”.

Turning to `Cc1ccc(N)cc1[N+](=O)[O-]`, the Potency result was “inactive”.

Turning to `CCN(CC)c1cccc(C)c1`, the Potency result was “inactive”.

`CC(O)COC(C)(C)C` (stereo not given): the Potency result is “inactive”.

As for `COC(=O)[C@H]1[C@H]2C[C@@H]3c4[nH]c5cc(OC)ccc5c4CCN3C[C@H]2C[C@@H](OC(=O)COc2ccc(OC)cc2)[C@@H]1OC`, the Potency entry is “inactive”.

On to `O=C(O)C1(C(=O)Nc2ccc(Cl)cc2Cl)CC1`, for which the Potency result is “inactive”.

On to `CCOC(OCC)C(=O)c1ccccc1`, for which the Potency result is “inactive”.

On to `CN(C)c1ccc(SC#N)cc1`, for which the Potency entry was “inactive”.

Take `CC(C)(C)c1ccc(OCC2CO2)cc1` (stereo not given): the Potency entry was “inactive”.

Take `CSc1ccc2c(c1)C(N1CCN(C)CC1)Cc1ccccc1S2` (stereo not given): the Potency result was “inactive”.

With `C[C@H](CCC(=O)O)[C@H]1CC[C@H]2[C@@H]3C(=O)C[C@@H]4CC(=O)CC[C@]4(C)[C@H]3CC(=O)[C@]12C`, the Potency result was “inactive”.

In the case of `CC(COc1ccccc1)NN` (stereo not given), the Potency result is “inactive”.

Turning to `C=CC(=C)CC/C=C(\C)CCC=C(C)C`, the activity change, negative = inhibition was -0.162% [at 23.6 µM].

Regarding `Cc1c(Cl)cccc1Nc1ccccc1C(=O)O`, the Potency entry is “inactive”.

Consider `Cc1cc(OI)c(C(C)C)cc1-c1cc(C(C)C)c(OI)cc1C`, for which the Potency result was “inactive”.

For the compound `O=C1Nc2ccc(Cl)cc2[C@@](C#CC2CC2)(C(F)(F)F)O1`, the Potency result was “inactive”.

In the case of `FC(F)(F)C(F)(F)C(F)(F)C(F)(F)C(F)(F)C(F)(F)C(F)(F)C(F)(F)Br`, the Potency result was “inactive”.

Take `COc1ccc2cc(CCC(C)=O)ccc2c1`: the Potency entry was “inactive”.

For the compound `CN1CCCC(CC2c3ccccc3Sc3ccccc32)C1` (stereo not given), the Potency entry was “inactive”.

Take `CCCCCCOC(=O)c1ccccc1`: the Potency entry is “inactive”.

Regarding `CC(C)(C)c1csc(-c2cc3cc(OCc4ccccc4CC(=O)O)ccc3o2)n1`, the Potency result is “inactive”.

As for `Cc1onc(-c2c(Cl)cccc2Cl)c1C(=O)Cl`, the Potency result was “inactive”.

`NC(Cc1ccc(Cl)cc1)C(=O)O` (stereo not given): the activity change, negative = inhibition was -1.76% [at 0.435 µM].

As to `O=C(OCC(COC(=O)c1ccccc1)(COC(=O)c1ccccc1)COC(=O)c1ccccc1)c1ccccc1`, the Potency result is “inactive”.

For the compound `CCOc1ccc(N)c([N+](=O)[O-])c1`, the Potency result was “inactive”.

With `CCCCCCCCCCCC[N+](C)(C)CCCCCCCCCCCC`, the Potency result is “inactive”.

Consider `O=C(CS(=O)Cc1ccco1)NC/C=C\COc1cc(CN2CCCCC2)ccn1` (stereo not given), for which the Potency entry is “inactive”.
